The values that follow come from PubChem BioAssay (EPA / NIEHS).

As a reminder, the AC50 is the midpoint of the concentration-response curve, whichever way the signal moves.

Activity calls are given as the source filed them. The calls were made as follows: active = hit-call score of the fitted dose curve at least 0.9, where 1 is the maximum; inactive = score below 0.9.

Read-out in assay [1]: TIMP metallopeptidase inhibitor 1 (TIMP1), TIMP1 (gene 7076)
Kind of assay: BSK_hDFCGF_TIMP1: BioMAP Diversity Plus: hDFCGF Assay for TIMP metallopeptidase inhibitor 1 (TIMP1) Biomarker Activity (AID 2283062). The conditions noted are these: primary human foreskin fibroblasts; actives raise or lower the signal. In short, it runs like this:
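Bidirectional curve fitting against DMSO baseline yielded this endpoint, based on ELISA detection of TIMP-1 in primary human foreskin fibroblasts exposed to compound for 24 h.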

Read-out in assay [2]: Monokine induced gamma interferon (MIG), CXCL9 (gene 4283)
Description: BSK_hDFCGF_MIG: BioMAP Diversity Plus: hDFCGF Assay for Monokine induced gamma interferon (MIG) Biomarker Activity (AID 2283063). The conditions noted are these: primary human foreskin fibroblasts; actives raise or lower the signal. In short, it runs like this:
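Endpoint derived by bidirectional fitting relative to DMSO; MIG quantified via ELISA in primary human foreskin fibroblasts harvested 24 h after dosing.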

Read-out in assay [3]: Matrix Metallopeptidase 1 (MMP1), MMP1 (gene 4312)
Description: BSK_hDFCGF_MMP1: BioMAP Diversity Plus: hDFCGF Assay for Matrix Metallopeptidase 1 (MMP1) Biomarker Activity (AID 2283064). The conditions noted are these: primary human foreskin fibroblasts; actives raise or lower the signal. In short, it runs like this: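 MMP1 levels quantified by ELISA 24 h after dosing human dermal fibroblast cultures, with parallel SRB total-protein staining for overt cytotoxicity. Data fitted in both directions against DMSO baseline.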

Read-out in assay [4]: Vascular cell adhesion molecule 1 (VCAM1), VCAM1 (gene 7412)
Kind of assay: BSK_hDFCGF_VCAM1: BioMAP Diversity Plus: hDFCGF Assay for Vascular cell adhesion molecule 1 (VCAM1) Biomarker Activity (AID 2283065). The conditions noted are these: primary human foreskin fibroblasts; actives raise or lower the signal. In short, it runs like this:
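Measured after 24 h chemical treatment of primary human skin fibroblasts, VCAM-1 was detected by ELISA and concentration-response analysed in both directions versus DMSO vehicle.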

Read-out in assay [5]: Plasminogen activator inhibitor-1 (PAI1), SERPINE1 (gene 5054)
Description: BSK_hDFCGF_PAI1: BioMAP Diversity Plus: hDFCGF Assay for Plasminogen activator inhibitor-1 (PAI1) Biomarker Activity (AID 2283066). The conditions noted are these: primary human foreskin fibroblasts; actives raise or lower the signal. The procedure, abridged:
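Human skin fibroblast cultures receive chemical for 24 h before PAI-1 is measured by ELISA; signal changes are fitted bidirectionally against DMSO-treated wells.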

Read-out in assay [6]: Intercellular Adhesion Molecule 1 (ICAM1), ICAM1 (gene 3383)
Kind of assay: BSK_KF3CT_ICAM1: BioMAP Diversity Plus: KF3CT Assay for Intercellular Adhesion Molecule 1 (ICAM1) Biomarker Activity (AID 2283067). The conditions noted are these: primary human keratinocytes with fibroblasts; actives raise or lower the signal. The procedure, abridged:
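Bidirectional curve fitting against a DMSO baseline was applied to ICAM-1 ELISA signal from primary human skin co-cultures harvested 24 h after treatment, with SRB staining of parallel wells for overt cytotoxicity.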

Read-out in assay [7]: Interferon-gamma inducible Protein 10 (IP10), CXCL10 (gene 3627)
Description: BSK_KF3CT_IP10: BioMAP Diversity Plus: KF3CT Assay for Interferon-gamma inducible Protein 10 (IP10) Biomarker Activity (AID 2283068). The conditions noted are these: primary human keratinocytes with fibroblasts; actives raise or lower the signal. The procedure, abridged:
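Signal is secreted/surface IP-10 by ELISA in a human primary skin co-culture of keratinocytes and foreskin fibroblasts, taken 24 h post-dosing; DMSO served as negative control.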

Assay [8] in a line: BSK_KF3CT_SRB: Viability Assessment in the BioMAP Diversity Plus: KF3CT Assay (AID 2283069).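 Also: total protein by sulforhodamine B staining as a cytotoxicity measure; read 24 h after compound addition.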 The conditions noted are these: primary human keratinocytes with fibroblasts. In short, it runs like this: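 Cytotoxicity was gauged by SRB staining (0.1% SRB, 10% TCA fixation, 560 nm) of parallel cultures at 24 h. The cells were primary human skin keratinocytes co-cultured with fibroblasts, and activity was fitted in both directions against DMSO.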

Read-out in assay [9]: Interleukin-1 alpha (IL1a), IL1A (gene 3552)
Description: BSK_KF3CT_IL1a: BioMAP Diversity Plus: KF3CT Assay for Interleukin-1 alpha (IL1a) Biomarker Activity (AID 2283070). The conditions noted are these: primary human keratinocytes with fibroblasts; actives raise or lower the signal. In short, it runs like this: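 IL-1a was detected by ELISA 24 h after chemical treatment of a co-culture of human skin keratinocytes and foreskin fibroblasts. Gain or loss of signal was fitted against the DMSO baseline.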

Read-out in assay [10]: TIMP metallopeptidase inhibitor 2 (TIMP2), TIMP2 (gene 7077)
Description: BSK_KF3CT_TIMP2: BioMAP Diversity Plus: KF3CT Assay for TIMP metallopeptidase inhibitor 2 (TIMP2) Biomarker Activity (AID 2283071). The conditions noted are these: primary human keratinocytes with fibroblasts; actives raise or lower the signal. In short, it runs like this:
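Measurements come from ELISA detection of TIMP-2 at 24 hours in a dosed human keratinocyte and foreskin fibroblast co-culture. DMSO serves as negative control and baseline.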

Read-out in assay [11]: Transforming growth factor beta 1 (TGFb1), TGFB1 (gene 7040)
Description: BSK_KF3CT_TGFb1: BioMAP Diversity Plus: KF3CT Assay for Transforming growth factor beta 1 (TGFb1) Biomarker Activity (AID 2283072). The conditions noted are these: primary human keratinocytes with fibroblasts; actives raise or lower the signal. The procedure, abridged: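 TGF-b1 ELISA on a 24 h dosed co-culture of human keratinocytes and foreskin fibroblasts; cytotoxicity tracked in parallel cultures by SRB staining.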

Read-out in assay [12]: C-C motif chemokine 2 (Homo sapiens) (UniProt P13500)
Kind of assay: BSK_KF3CT_MCP1: BioMAP Diversity Plus: KF3CT Assay for Monocyte Chemoattractant Protein 1 (MCP1/CCL2) Biomarker Activity (AID 2283073). The conditions noted are these: primary human keratinocytes with fibroblasts; actives raise or lower the signal. In short, it runs like this:
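Biomarker MCP-1 is measured by ELISA in primary human keratinocytes co-cultured with foreskin fibroblasts, 24 h after chemical treatment; DMSO serves as the negative control and activity baseline.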

Read-out in assay [13]: Matrix Metallopeptidase 9 (MMP9), MMP9 (gene 4318)
Description: BSK_KF3CT_MMP9: BioMAP Diversity Plus: KF3CT Assay for Matrix Metallopeptidase 9 (MMP9) Biomarker Activity (AID 2283074). The conditions noted are these: primary human keratinocytes with fibroblasts; actives raise or lower the signal. The procedure, abridged:
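MMP-9 quantified by ELISA after 24 h chemical treatment of primary human skin keratinocyte/fibroblast co-cultures; gain or loss fitted against DMSO, with parallel SRB staining (0.1% SRB, 560 nm) for overt cytotoxicity.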

Read-out in assay [14]: CD40, CD40 (gene 958)
Kind of assay: BSK_LPS_CD40: BioMAP Diversity Plus: LPS Assay for CD40 Biomarker Activity (AID 2283076). The conditions noted are these: primary human HUVEC with PBMC; actives raise or lower the signal. The procedure, abridged:
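Using a multiplexed primary human co-culture (umbilical vein endothelium plus PBMC), CD40 was read by ELISA 24 h after dosing, with cytotoxicity tracked by sulforhodamine B staining of parallel cultures and activity fitted bidirectionally versus DMSO.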

Read-out in assay [15]: E-selectin (Homo sapiens) (UniProt P16581)
Description: BSK_LPS_Eselectin: BioMAP Diversity Plus: LPS Assay for Eselectin Biomarker Activity (AID 2283077). The conditions noted are these: primary human HUVEC with PBMC; actives raise or lower the signal. In short, it runs like this:
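Dose chemical onto LPS-driven HUVEC/PBMC co-culture; after 24 h, run ELISA for E-selectin; fit up- and down-going responses relative to DMSO control.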

Read-out in assay [16]: Interleukin-8 (IL8), CXCL8 (gene 3576)
Description: BSK_LPS_IL8: BioMAP Diversity Plus: LPS Assay for Interleukin-8 (IL8) Biomarker Activity (AID 2283078). The conditions noted are these: primary human HUVEC with PBMC; actives raise or lower the signal. In short, it runs like this: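 In this LPS system, chemical-treated human umbilical vein endothelium/PBMC co-cultures were harvested at 24 h for IL-8 ELISA.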

A short description of assay [17]: BSK_LPS_SRB: Viability Assessment in the BioMAP Diversity Plus: LPS Assay (AID 2283079).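 Also: total protein by sulforhodamine B absorbance as a cytotoxicity measure; measured one day after compound addition; fitted in both directions against DMSO so loss or gain of signal counts.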 The conditions noted are these: primary human HUVEC with PBMC. In short, it runs like this: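 Cytotoxicity endpoint in human endothelial–PBMC co-culture: 24 h exposure, then SRB (0.1%) staining, 560 nm read.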
Read-out in assay [18]: Interleukin-1 alpha (IL1a), IL1A (gene 3552)
Kind of assay: BSK_LPS_IL1a: BioMAP Diversity Plus: LPS Assay for Interleukin-1 alpha (IL1a) Biomarker Activity (AID 2283080). The conditions noted are these: primary human HUVEC with PBMC; actives raise or lower the signal. The procedure, abridged:
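Primary human HUVEC and PBMC co-culture stimulated with LPS is dosed and harvested at 24 h. Both increases and decreases in ELISA-measured IL-1a are scored relative to DMSO.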

Read-out in assay [19]: Monocyte Chemoattractant Protein-1 (MCP1), CCL2 (gene 6347)
Kind of assay: BSK_LPS_MCP1: BioMAP Diversity Plus: LPS Assay for Monocyte Chemoattractant Protein-1 (MCP1) Biomarker Activity (AID 2283081). The conditions noted are these: primary human HUVEC with PBMC; actives raise or lower the signal. In short, it runs like this:
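Values derive from bidirectional fitting against DMSO of ELISA-measured MCP-1 in a human primary endothelial and mononuclear cell co-culture, 24 h after chemical addition under LPS activation.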

Read-out in assay [20]: urokinase plasminogen activator (uPA), PLAU (gene 5328)
Kind of assay: BSK_KF3CT_uPA: BioMAP Diversity Plus: KF3CT Assay for urokinase plasminogen activator (uPA) Biomarker Activity (AID 2283075). The conditions noted are these: primary human keratinocytes with fibroblasts; actives raise or lower the signal. In short, it runs like this:
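ELISA read-out of uPA 24 h after dosing human skin keratinocytes co-cultured with foreskin fibroblasts. Signal change fitted both ways relative to DMSO; sulforhodamine B on parallel cultures marks overt cytotoxicity.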

E-selectin (Homo sapiens), sequence (P16581 whole entry, looked up): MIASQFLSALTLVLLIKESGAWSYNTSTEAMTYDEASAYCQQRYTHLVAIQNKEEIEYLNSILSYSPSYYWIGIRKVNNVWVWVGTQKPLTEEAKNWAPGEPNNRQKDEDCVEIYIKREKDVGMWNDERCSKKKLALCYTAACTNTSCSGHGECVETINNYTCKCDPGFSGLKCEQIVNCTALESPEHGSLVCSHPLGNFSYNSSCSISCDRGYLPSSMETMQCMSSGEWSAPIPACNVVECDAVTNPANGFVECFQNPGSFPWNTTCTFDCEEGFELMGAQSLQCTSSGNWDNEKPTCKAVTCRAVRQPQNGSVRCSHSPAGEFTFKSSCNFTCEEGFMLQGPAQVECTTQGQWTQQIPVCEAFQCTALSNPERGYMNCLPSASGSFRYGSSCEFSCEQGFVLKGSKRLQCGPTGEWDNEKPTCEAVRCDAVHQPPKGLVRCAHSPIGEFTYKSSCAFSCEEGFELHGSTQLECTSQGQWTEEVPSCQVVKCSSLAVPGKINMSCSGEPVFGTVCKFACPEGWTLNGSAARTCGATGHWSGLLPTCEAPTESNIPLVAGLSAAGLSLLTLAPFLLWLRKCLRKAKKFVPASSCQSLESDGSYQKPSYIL

On to `CC(=O)OCCC(C)C`, for which the result in assay [1], in [2], in assay [3], in assay [4], in assay [5] and in assay [6] was inactive. The outcome in [7], in [8], in assay [9], in [10], in assay [11] and in [12] was inactive. The result in assay [13], in assay [14], in assay [15], in assay [16], in assay [17] and in [18] was inactive. The outcome in [19] was inactive.
As for `CCCCCCCCO`, the outcome in [1], in [2], in [3], in assay [4], in assay [5] and in assay [6] was inactive. Moreover, the outcome in [7], in [8], in [9], in [10], in [11] and in [12] was inactive. Moreover, the outcome in assay [13], in assay [14], in assay [15], in assay [16], in assay [17] and in assay [18] was inactive. In addition, the outcome in assay [19] was inactive.
Consider `CC(C)=CCC/C(C)=C\CO`, for which the result in [1], in [2], in assay [3], in assay [4], in assay [5] and in [6] was inactive. The result in assay [7], in assay [8], in assay [9], in assay [10], in assay [12] and in assay [13] was inactive. The result in [20], in assay [15], in assay [16], in assay [17], in [18] and in assay [19] was inactive.
Take `CC(=O)OC[C@H]1O[C@@](COC(C)=O)(O[C@H]2O[C@H](COC(C)=O)[C@@H](OC(C)=O)[C@H](OC(C)=O)[C@H]2OC(C)=O)[C@@H](OC(C)=O)[C@@H]1OC(C)=O`: the outcome in assay [1], in assay [2], in assay [3], in [4], in [5] and in [6] was inactive. For the same compound, the outcome in assay [7], in [8], in [9], in assay [10], in assay [11] and in assay [12] was inactive. The outcome in assay [13], in assay [14], in assay [15], in assay [16], in assay [17] and in assay [18] was inactive. Moreover, in assay [19], the outcome was inactive.
On to `CCCCC(CC)COC(=O)CCCCCCCCC(=O)OCC(CC)CCCC` (centres undefined), for which the result in [1], in [2], in assay [3], in assay [4], in assay [5] and in assay [6] was inactive. Further, the outcome in [7], in assay [8], in assay [9], in assay [10], in assay [11] and in assay [13] was inactive. Also, the result in assay [14], in [15], in [16], in [17], in assay [18] and in assay [19] was inactive. Also, in assay [12], the half-maximal activity concentration (AC50) was 3.97 µM (active).
